Source: PubChem BioAssay (NCI)
Several values for one entry are separate records, joined by “and”; a condition that tells them apart may be missing. Equal values may be shown once. The panel holds about 83,000 compounds, 20% with a hit somewhere; the sample as a whole holds those more often.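 The test compound was applied at a single concentration to cells in 96-well plates for 48 hours, and percent growth was recorded.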 Activity calls are given as the source filed them. Rule for the calls: active = growth percent below 10; inactive = the rest.

system: HL-60(TB) leukemia; assay: NCI-60 one-dose screen, 48 h (100 = growth as untreated, 0 = no growth, -100 = all killed); details: 10 µM unless noted

Structure (SMILES)	growth
CCOC(=O)c1nn(C2CCCCO2)c2ccc(NC(=O)CN3CCOCC3)cc12 (centres undefined)	97% (inactive)
C#CCOc1ccc2ncnc(Nc3cccc(CNC(=O)CCl)c3)c2c1	35.2% [8.25 µM] (inactive)
CC(C)=CCc1cc2c(cc1O)C1=C(C(=O)C3=C(NCCS3(=O)=O)C1=O)C(C=C(C)C)O2 (centres undefined)	-35.2% (active)
O=C1C=CC(=O)N1c1cccc(N2C(=O)C=CC2=O)c1	97.9% (inactive)
COc1ccc(OC)c(/C=C2\COc3ccc(O)cc3C2=O)c1	82.2% (inactive)
O=C(Nc1ccc(C(=O)O)c(O)c1)c1ccccc1	99% (inactive) and 105% (inactive)
CN(C)C(=S)SC(=S)N(C)C	103% (inactive) and 93.8% (inactive)
O=C(Nc1ncc(Cc2ccc(Cl)c(C(F)(F)F)c2)s1)c1ccc2nnsc2c1	42.5% (inactive)
COc1c(B(O)O)cccc1-c1nc2c(F)cc3[nH]ncc3c2c2c1CCCC2	-28.3% (active)
O=C(OCC1CC2(Cl)C(Cl)=C(Cl)C1(Cl)C2(Cl)Cl)C1C(C(=O)OCC2CC3(Cl)C(Cl)=C(Cl)C2(Cl)C3(Cl)Cl)C2(Cl)C(Cl)=C(Cl)C1(Cl)C2(Cl)Cl (centres undefined)	89.3% (inactive)
Cc1nc2sc(C(=O)Nc3ccccc3)c(N)c2cc1C(=O)c1ccccc1	21.8% (inactive)
CCCCCCCCCCCCCC(=O)Oc1ccc[nH]c1=O	97.1% (inactive)
COC(=O)c1cc(C(=O)OC)cc([N+](=O)[O-])c1	85.8% (inactive)
O=C(O)CNC(=O)C1(N2C(=O)c3ccccc3C2=O)CCCC1	90.6% (inactive)
